{
  "source": "the supplement of paper PMC8728848",
  "binders": {"B1": {"name": "MFG-E8 (Mus musculus), P21956 (protein)", "chain": "MQVSRVLAALCGMLLCASGLFAASGDFCDSSLCLNGGTCLTGQDNDIYCLCPEGFTGLVCNETERGPCSPNPCYNDAKCLVTLDTQRGDIFTEYICQCPVGYSGIHCETETNYYNLDGEYMFTTAVPNTAVPTPAPTPDLSNNLASRCSTQLGMEGGAIADSQISASSVYMGFMGLQRWGPELARLYRTGIVNAWTASNYDSKPWIQVNLLRKMRVSGVMTQGASRAGRAEYLKTFKVAYSLDGRKFEFIQDESGGDKEFLGNLDNNSLKVNMFNPTLEAQYIKLYPVSCHRGCTLRFELLGCELHGCSEPLGLKNNTIPDSQMSASSSYKTWNLRAFGWYPHLGRLDNQGKINAWTAQSNSAKEWLQVDLGTQRQVTGIITQGARDFGHIQYVASYKVAHSDDGVQWTVYEEQGSSKVFQGNLDNNSHKKNIFEKPFMARYVRVLPVSWHNRITLRLELLGC"}},
  "assay_in_all_cases": "glycan array binding signal (z-score within array); higher = stronger binding",
  "conditions_in_all_cases": "glycan notation: IUPAC condensed, linker removed",
  "key": {"[1]": {"molecular_target": "GlcNAc(b1-4)GlcNAc(b1-4)GlcNAc", "summary_of_the_method": "(§1)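 Glycan array binding is given as a within-array Z-score, which can be read as non-binding when negative. The arrays, 3228 of them, came from the Consortium for Functional Glycomics database and were retained only where the protein sequence was available. Z-scores were averaged across arrays of the same protein sequence at different concentrations or buffers and across linkers.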"}, "[2]": {"molecular_target": "Neu5Ac(a2-3)Gal(b1-3)GlcNAc(b1-2)Man(a1-3)[Neu5Ac(a2-3)Gal(b1-3)GlcNAc(b1-2)Man(a1-6)]Man(b1-4)GlcNAc(b1-4)GlcNAc", "summary_of_the_method": "as §1"}, "[3]": {"molecular_target": "Neu5Ac(a2-3)Gal(b1-3)GlcNAc(b1-3)Gal(b1-3)GlcNAc", "summary_of_the_method": "as §1"}, "[4]": {"molecular_target": "Neu5Ac(a2-3)Gal(b1-3)GlcNAc(b1-3)GalNAc", "summary_of_the_method": "as §1"}, "[5]": {"molecular_target": "Neu5Ac(a2-3)Gal(b1-4)GlcNAc(b1-3)Gal", "summary_of_the_method": "as §1"}, "[6]": {"molecular_target": "Neu5Ac(a2-3)Gal(b1-4)GlcNAc(b1-3)Gal(b1-4)GlcNAc(b1-6)[Gal(b1-3)]GalNAc", "summary_of_the_method": "as §1"}, "[7]": {"molecular_target": "Neu5Ac(a2-3)Gal(b1-4)GlcNAc6S", "summary_of_the_method": "as §1"}, "[8]": {"molecular_target": "Neu5Ac(a2-6)Gal", "summary_of_the_method": "as §1"}, "[9]": {"molecular_target": "Neu5Ac(a2-6)Gal(b1-4)GlcNAc(b1-2)Man(a1-3)[GlcNAc(b1-4)][Neu5Ac(a2-6)Gal(b1-4)GlcNAc(b1-2)Man(a1-6)]Man(b1-4)GlcNAc(b1-4)GlcNAc", "summary_of_the_method": "as §1"}, "[10]": {"molecular_target": "Neu5Ac(a2-6)Gal(b1-4)GlcNAc(b1-3)Gal(b1-4)[Fuc(a1-3)]GlcNAc(b1-3)Gal(b1-4)[Fuc(a1-3)]GlcNAc", "summary_of_the_method": "as §1"}, "[11]": {"molecular_target": "Neu5Ac(a2-6)GalNAc(b1-4)GlcNAc6S", "summary_of_the_method": "as §1"}, "[12]": {"molecular_target": "Neu5Ac(a2-8)Neu5Ac(a2-8)Neu5Ac(a2-3)Gal(b1-4)Glc", "summary_of_the_method": "as §1"}, "[13]": {"molecular_target": "Neu5Gc(a2-3)Gal(b1-3)[Fuc(a1-4)]GlcNAc", "summary_of_the_method": "as §1"}},
  "note": "The full list was thinned out, with the strongest signals kept by preference.",
  "data": [
    {"binder": "B1", "values": [
      {"measurement": "glycan array binding signal (z-score)", "setting": "[1]", "result": -0.582},
      {"measurement": "glycan array binding signal (z-score)", "setting": "[2]", "result": -0.096},
      {"measurement": "glycan array binding signal (z-score)", "setting": "[3]", "result": -1.04},
      {"measurement": "glycan array binding signal (z-score)", "setting": "[4]", "result": 0.592},
      {"measurement": "glycan array binding signal (z-score)", "setting": "[5]", "result": 0.469},
      {"measurement": "glycan array binding signal (z-score)", "setting": "[6]", "result": -0.309},
      {"measurement": "glycan array binding signal (z-score)", "setting": "[7]", "result": -0.285},
      {"measurement": "glycan array binding signal (z-score)", "setting": "[8]", "result": 0.316},
      {"measurement": "glycan array binding signal (z-score)", "setting": "[9]", "result": 0.277},
      {"measurement": "glycan array binding signal (z-score)", "setting": "[10]", "result": -0.437},
      {"measurement": "glycan array binding signal (z-score)", "setting": "[11]", "result": 3.05},
      {"measurement": "glycan array binding signal (z-score)", "setting": "[12]", "result": -0.889},
      {"measurement": "glycan array binding signal (z-score)", "setting": "[13]", "result": 2.55}
    ]}
  ]
}
